Results taken from PubChem BioAssay AID651956 (Broad Institute, 2012).
Entries with a potency or affinity are not part of this list. Records with an inconclusive call do not appear. A number with no mark means an inactive call.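 Rule for the calls: active = in every test run, a fitted half-maximal concentration for signal decrease at or below twice the highest tested concentration; inconclusive = runs disagree, flat 30 to 70% decrease, or poor fit; inactive = the rest.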

Assay: activation of miR-122 Renilla sensor silencing – cell-based, Huh7 psiCHECK-miR122, Renilla luciferase, cherry-picked, dose response (AID 651956);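 note: 0% = median neutral control wells and -100% = median positive control wells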
Conditions: Huh7 psiCHECK-miR122 Renilla luciferase reporter, 48 h; series mostly up to 35 µM; activity change, negative = signal decrease: at the top concentration

SMILES | activity change, negative = signal decrease
COCC(=O)N1[C@H](CO)[C@H]2c3ccccc3N(C(=O)c3ccccc3F)C[C@H]21 | -11%
CC(=O)N1[C@H](CO)[C@@H](c2ccccc2)[C@H]1CN(C(=O)NC(C)C)C1CCCC1 | 8.18%
CC(C)C(=O)Nc1ccc2c(c1)C(=O)N(C)[C@@H]1CC[C@@H](CC(=O)N[C@H](C)c3ccccc3)O[C@@H]1CO2 | -36.3%
Cc1cc2n(n1)C(c1cn(-c3ccccc3)nc1C)Nc1c(C)cccc1-2 (configuration not stated) | 51.5%
CCCC(=O)Nc1ccc2c(c1)C(=O)N(C)[C@@H]1CC[C@H](CC(=O)NCCOC)O[C@H]1CO2 | 57.9%
COCC(=O)N(C)C[C@@H]1[C@@H](c2ccccc2)[C@H](CO)N1C(=O)Cc1ccncc1 | -13.1% [at 30 µM]
CN(C[C@H]1N[C@@H](CO)[C@@H]1c1ccc(C2=CCCC2)cc1)C(=O)c1ccccn1 | 209%
COCC(=O)Nc1ccc2c(c1)C(=O)N(C)[C@@H]1CC[C@@H](CC(=O)NCCCN(C)C)O[C@@H]1CO2 | -13.9%
COc1ccc2[nH]c(=O)c(COC(=O)c3ccco3)cc2c1 | 71.3%
C/C(=N\Nc1cc(N2CCCCC2)nc(C)n1)c1ccc(Br)cc1 | 20.9%
CN1C(=O)c2cc(NC(=O)c3ccc4c(c3)OCO4)ccc2OC[C@@H]2O[C@@H](CC(=O)O)CC[C@@H]21 | 155%
Cc1cccc(NC(=O)Nc2ccc3c(c2)C(=O)N(C)[C@H]2CC[C@H](CC(=O)O)O[C@H]2CO3)c1 | -12.9%
CN1C(=O)c2cc(NC(=O)c3ccc4c(c3)OCO4)ccc2OC[C@H]2O[C@H](CC(=O)O)CC[C@@H]21 | 90%
COc1ccc(NC(=O)Cn2nnc(C(=O)NCc3ccccc3OC)c2N)cc1Cl | 48.8%
CCCCN1C=C(C(=O)OC)C(c2ccccc2C(F)(F)F)C(C(=O)OC)=C1 | 40.1%
CCNC(=O)C[C@@H]1CC[C@@H]2[C@@H](COc3ccc(NC(=O)c4ccccc4)cc3C(=O)N2C)O1 | 57.6%
COc1cccc(CNC(=O)C[C@H]2CC[C@@H]3[C@H](COc4ccc(NC(C)=O)cc4C(=O)N3C)O2)c1 | -32.5%
CN1CCN(C(=O)C[C@H]2CC[C@@H]3[C@H](COc4ccc(NC(=O)c5cccs5)cc4C(=O)N3C)O2)CC1 | -16.5%
Cc1cc(C(=O)Nc2ccc3c(c2)C(=O)N(C)[C@H]2CC[C@@H](CC(=O)N[C@@H](C)c4ccccc4)O[C@H]2CO3)no1 | 108%
CCCC(=O)Nc1ccc2c(c1)C(=O)N(C)[C@H]1CC[C@@H](CC(=O)NCCN3CCCCC3)O[C@H]1CO2 | 138%
COC(=O)C[C@@H]1CC[C@@H]2[C@H](COc3ccc(NS(=O)(=O)c4ccc(F)cc4)cc3C(=O)N2C)O1 | 90.1%
CC(=O)N1[C@@H](CO)[C@@H](c2ccccc2)[C@@H]1CNC(=O)CN1CCOCC1 | -4.92%
Cc1cc(C(=O)Nc2cccc(O)c2)co1 | -6.99%
C=CCNC(=S)NNC(=O)c1cccn(Cc2ccc(Cl)c(Cl)c2)c1=O | -25.4%
COc1cccc(NC(=O)Nc2ccc3c(c2)C(=O)N(C)[C@@H]2CC[C@H](CC(=O)O)O[C@H]2CO3)c1 | -9.26%
CNC(=O)C[C@H]1CC[C@H]2[C@@H](COc3ccc(NC(=O)C(C)C)cc3C(=O)N2C)O1 | -10%
Cc1ccccc1-c1nc(CN2CCCC(C(=O)NCCCN3CCOCC3)C2)c(C)o1 (configuration not stated) | -7.02%
